From PubChem
This is a sample that favours compounds with a hit; in the whole collection about 1.6% have one here.
NSD2 HMT inh: NSD2 histone methyltransferase inhibitors, primary screen, biochemical, AlphaScreen, single concentration, set 2. NSD2 peptide methylation, 120 min. inhibition, % at 12.5 µM. Histone-lysine N-methyltransferase NSD2 (Homo sapiens), O96028. 310,000 compounds, 0.54% hits. AID 743445, 2014; in the data active = inhibition above about 50%
NPR2 activator: human GC-B receptor activators, primary screen, HEK293 GC-B cells, cGMP TR-FRET, EC30 CNP. activation, % at 10 µM. 0% at EC30 CNP, 100% saturating CNP. 370,000 compounds, 0.11% hits. AID 1920062, 2024. Atrial natriuretic peptide receptor 2 (Homo sapiens), P20594;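 active = activation at 10 µM reaching about 35% in either raw or pattern-adjusted values, limit read from the data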
Rce1 inh: yeast Rce1p protease inhibitors, primary screen, biochemical, fluorescence, cell-free homogeneous; AID 2563, 2010; 290,000 compounds, 0.27% hits; yeast membranes, quenched prenylated peptide cleavage fluorescence; CAAX prenyl protease 2 (Saccharomyces cerevisiae (strain ATCC 204508 / S288c)), Q03530; calls only;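 active = fall in fluorescence gain of 50% or more versus controls, with final raw signal at or below 3038400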;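 note: plate controls were neutral control wells for no effect and wells lacking membranes for full effect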
Target sequence (Q03530 whole entry, looked up): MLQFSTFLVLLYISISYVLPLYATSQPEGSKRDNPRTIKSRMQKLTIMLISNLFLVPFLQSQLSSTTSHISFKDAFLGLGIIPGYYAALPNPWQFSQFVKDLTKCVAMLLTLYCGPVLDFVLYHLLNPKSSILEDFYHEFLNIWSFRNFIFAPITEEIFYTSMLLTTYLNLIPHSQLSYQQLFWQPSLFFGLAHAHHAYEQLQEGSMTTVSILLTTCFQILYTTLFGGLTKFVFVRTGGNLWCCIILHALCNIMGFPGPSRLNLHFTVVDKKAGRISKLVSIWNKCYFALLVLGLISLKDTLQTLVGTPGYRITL
V-ATPase pHluor: regulators of yeast V-ATPase proton pumping, primary screen, pHLuorin cytosolic pH fluorescence; S. cerevisiae; response, % at 10 µM; 350,000 compounds, 0.37% hits; AID 504577, 2011; in the data active = response mostly above about 7.3%, no sharp cut-off; inactive = mostly below about 5.4%; note: actives read high
Efflux pump inh: inhibitors of Candida efflux pumps in yeast, primary screen, S. cerevisiae, Nile Red, multiplex; S. cerevisiae Candida pump triplex; inhibition, % at 10 µM; 330,000 compounds, 0.44% hits; AID 485275, 2010;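 active = plate passing quality check with inhibition over a set limit, or well fluorescence over plate mean plus 4 SD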;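 note: Nile Red retained in pooled yeast measured as flow cytometry median fluorescence; 0% = buffer negative control and 100% = Enniatin B positive control; higher means more Nile Red kept so more efflux inhibition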
GC-A act: GC-A stimulated cGMP production enhancers – HEK293 GC-A cells, cGMP TR-FRET, EC30 ANP, primary screen; Atrial natriuretic peptide receptor 1 (Homo sapiens), P16066; 370,000 compounds, 0.14% hits; activation, % at 10 µM; AID 1671463, 2021; 0% at EC30 ANP, 100% saturating ANP; in the data active = activation above about 40%
VATPase regulator: yeast V-ATPase proton pumping modulators, confirmation, S. cerevisiae, pH-sensitive GFP, second cherry-pick; response, % at 10 µM; 980 compounds, 2% hits; S. cerevisiae pHLuorin cytosolic pH, V-ATPase proton transport; shares compounds with V-ATPase pHluor; in the data active = response above about 24%;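 note: plate controls were vehicle wells for no effect and positive control wells for full effect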
* hit, by the source's call; i = inactive; nt = no result shown.

SMILES	NSD2 HMT inh	NPR2 activator	Rce1 inh	V-ATPase pHluor	Efflux pump inh	GC-A act	VATPase regulator
Nn1c(SCC(=O)NC2CCCCC2)nnc1-c1cc(-c2ccc(Cl)cc2)n[nH]1	-5	-11	nt	nt	nt	20	nt
Cc1ccc(-n2c(COc3ccccc3)nnc2SCC(=O)Nc2ccccc2-c2ccccc2)cc1	2	5	nt	nt	nt	-7	nt
COc1cccc(C2C(C(=O)c3cc4ccccc4o3)=C(O)C(=O)N2CCN(C)C)c1OC (stereo not given)	1	1	i	13*	0	4	1
O=C1C2C3C=CC(C3)C2C(=O)N1c1nccs1 (stereo not given)	13	5	nt	9.4*	0	-7	1
Cc1ccc(S(=O)(=O)N2CCN(C(=O)COC(=O)c3cccnc3Cl)CC2)c(C)c1	-2	-2	nt	13*	0	2	0
CCOC(=O)Cc1csc(NC(=O)COc2ccccc2)n1	0	4	i	11*	0	-1	0
COc1ccc(/C=N/NC(=O)C2c3ccccc3-c3ccccc32)cc1	1	-1	i	27*	0	-4	0
CC(=O)CC[C@H]1CC[C@]2(CCCN(C(=O)c3ccco3)C2)O1	nt	1	nt	nt	nt	4	nt
COC/C=C/C1=CC2=CC(=O)C(C)(OC(=O)c3cnc4ccccc4n3)C(=O)C2=CN1C1CC1 (stereo not given)	nt	5	i	12*	0	2	-3
O=C(NCC1(N2CCCCC2)CCCCC1)c1ccc(S(=O)(=O)N2CCCC2)cc1	1	1	i	7.8*	0	1	-7
COC(=O)[C@]12C[C@H](CC(=O)NCCc3ccccc3OC)C(=O)N(Cc3cccc4ccccc34)C1=C[C@H](C1CCCC1)O[C@@H]2C	nt	-4	nt	nt	nt	-3	nt
Cc1cc(C(=O)O[C@@H]2CCC[C@@]3(C(=O)N(Cc4ccccc4)c4ccccc43)[C@H]2NC(=O)CCc2ccccc2)no1	nt	2	nt	nt	nt	-4	nt
O=C(O)CSc1nnc(-c2ccccc2)o1	-1	11	i	1	0	-2	-1
CC[n+]1c(/C=C/c2ccc(OC(C)=O)c(OC)c2)ccc2ccccc21	19	-5	i	0	0	-12	nt
CC(C)CNc1cccc2c1S(=O)(=O)N(Cc1cn(Cc3cccc(C(F)(F)F)c3)nn1)Cc1ccccc1O2	nt	7	nt	nt	nt	5	nt
COc1cc(NC(=O)C2CCCN2S(=O)(=O)c2ccc3c(c2)CC(C)N3C(C)=O)cc(OC)c1 (stereo not given)	-3	-12	i	8.5*	0	-8	0
Cc1ccc(S(=O)(=O)n2cnc(C)c2)cc1	3	5	i	13*	0	-3	1
Cc1c(C(=O)OCC(=O)NCCN2C(=O)CSC2=O)cccc1[N+](=O)[O-]	1	2	nt	-2	0	-3	nt
COc1ccc(-c2c(-c3ccc(OC)c(F)c3)c3ccccc3n2C)cc1	nt	0	nt	21*	0	-2	3
COC(=O)[C@]12C[C@H](CC(=O)N3CCOCC3)C(=O)N(CCc3ccc(OC)c(OC)c3)C1=C[C@H](C(C)C)O[C@@H]2C1CC1	nt	1	nt	nt	nt	0	nt
COC(=O)[C@]12C[C@H](CC(=O)NCc3cccc(C(F)(F)F)c3)C(=O)N(Cc3ccc(Cl)cc3Cl)C1=C[C@H](C1CCCC1)O[C@@H]2C	nt	4	nt	nt	nt	-5	nt
CCc1ccc(NC(=O)C2CCCN(S(=O)(=O)c3cnc[nH]3)C2)cc1 (stereo not given)	nt	nt	i	11*	0	nt	0
CC1Oc2ccccc2N(CC(=O)c2cccc(Cl)c2)C1=O (stereo not given)	-4	-4	i	8.0*	0	-4	3
CC(Oc1ccc2ccccc2c1)C(=O)N/N=C/c1cccnc1 (stereo not given)	1	-3	i	3	0	4	nt
CCCCCn1nc(C(=O)N(CCOC)c2c(N)n(CCCC)c(=O)[nH]c2=O)c2ccccc2c1=O	0	1	i	13*	0	0	-2
SMILES	NSD2 HMT inh	NPR2 activator	Rce1 inh	V-ATPase pHluor	Efflux pump inh	GC-A act	VATPase regulator
COc1ccccc1CNC(=O)C[C@H]1CC[C@H]2[C@@H](COc3ccc(NC(=O)Nc4ccccc4)cc3C(=O)N2C)O1	nt	11	nt	nt	nt	1	nt
CCN(CC)S(=O)(=O)c1cccc(-c2n[nH]c(=S)n2CC(C)C)c1	-7	-3	i	0	0	0	nt
C=CCN1C(=O)[C@@H](CC(=O)NCCCN2CCCC2=O)[C@]2(C(=O)OCC)CCCCC/C=C/12	nt	6	nt	nt	nt	0	nt
COc1cc(/C=C/C(=O)NC2CCCCC2)cc(OC)c1OC	2	-9	i	8.8*	0	3	2
Cc1sc(NC(=O)Cc2ccc3c(c2)OCO3)nc1-c1ccc2c(c1)CCN2C(=O)c1ccc(F)cc1	19	5	i	11*	0	5	-1
O=C1CCC[C@H]2Cc3nc4cccc(Cl)c4cc3C[C@]23CCCN13	0	-14	nt	nt	nt	-2	nt
Cc1cc(C)n(CC(=O)Nc2ccccc2)n1	-1	-5	i	11*	0	1	3
Cc1c(NC(=O)C2CCCN(S(=O)(=O)c3c(C(C)C)cc(C(C)C)cc3C(C)C)C2)c(=O)n(-c2ccccc2)n1C (stereo not given)	9	-2	nt	nt	nt	4	nt
COCCn1c(SCC(=O)NNC(=O)c2ccc(OC)c(OC)c2)nc2ccccc2c1=O	2	-1	i	-3	0	-3	nt
CCOC(=O)[C@H](Cc1ccccc1)NC(=O)[C@H]1C[C@@]2(N3CCCCC3)c3ccccc3N(C(=O)OC(C)(C)C)[C@H]2N1C(=O)OC(C)(C)C	nt	-4	nt	nt	nt	-3	nt
Cc1ccc2[nH]c(=O)c(CN(Cc3ccccc3Cl)C(=O)N3CCOCC3)cc2c1	-4	-5	i	16*	0	-2	-3
COC(=O)[C@H](C)N(Cc1cn(Cc2ccccc2)nn1)S(=O)(=O)c1ccccc1Br	nt	6	nt	nt	nt	2	nt
COc1cccc(N2C(=O)c3ccncc3C2=O)c1	nt	-1	i	12*	0	3	-1
CN(C)N1C(=O)CC(N2CCCC2)C1=O (stereo not given)	-3	-2	i	11*	0	-1	2
CC(=O)c1cc(-c2ccc(-c3ccccc3)c(F)c2)c(=O)n2c1CCC2	nt	-3	nt	nt	nt	7	nt
CC[C@@H]1/C(=C/c2ccccc2)N2C(=O)C[C@@H](c3ccccc3)N=C2N1Cc1ccc(OC)cc1OC	nt	-7	nt	nt	nt	-4	nt
Cn1cccc1Cc1nnc(SCC(=O)NCCc2ccccc2)n1C	-2	-5	nt	0	0	0	nt
O=C(CSc1nc2ccccc2[nH]1)NN=Cc1c(F)cccc1Cl	-2	-2	nt	nt	nt	-2	nt
Cc1ccccc1N(C(=O)c1snc(C(N)=O)c1N)C(C(=O)NC1CCCCC1)c1ccc(O)cc1 (stereo not given)	-2	-7	i	4	0	-18	nt
O=[N+]([O-])c1cc(-c2csc(NCCc3nc4cc(Cl)c(N5CCCCC5)cc4n3CCCO)n2)ccc1Cl	nt	1	i	10*	0	-3	-3
